Test [1] is described as follows: ATG_CRE_CIS: Attagene CIS-FACTORIAL HepG2 Assay for human cAMP Responsive Element (CRE) binding protein 3 (AID 2282926). As to conditions: HepG2 CRE cis-reporter, Attagene multiplexed mRNA; actives raise or lower the signal. The method in brief: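 Capillary electrophoresis of 6-FAM-labelled, HpaI-digested PCR products quantified reporter transcripts. These came from HepG2 transiently transfected with cis-element reporters and exposed to test chemicals for 24 hours, with DMSO defining baseline activity.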

Test [2] concerns the target CCAAT/enhancer-binding protein beta (Homo sapiens) (UniProt P17676). Briefly: ATG_C_EBP_CIS: Attagene CIS-FACTORIAL HepG2 Assay for human CCAAT/Enhancer Binding Protein (C/EBP) beta (AID 2282927). The settings on record: HepG2 Attagene cis-factorial transcription factor reporter; actives raise or lower the signal. The method in brief:
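Following a 24 h incubation with test chemical, transfected HepG2 cells yielded RNA whose reporter transcripts were quantified by RT-PCR and fluorescent capillary electrophoresis, with DMSO serving as baseline for bidirectional fitting.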

A short description of test [3]: ATG_BRE_CIS: Attagene CIS-FACTORIAL HepG2 Assay for human Bone Morphogenetic Protein (BMP) Response Element (BRE) (AID 2282933). As to conditions: HepG2 BMP response element reporter, Attagene transcription factor profiling; actives raise or lower the signal. The method in brief:
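Endogenous transcription factor activity at a BMP response element was monitored in transfected HepG2 cells 24 h after dosing. Fluorescent RT-PCR products were resolved by capillary electrophoresis, and activity was fitted in both directions versus DMSO.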

Test [4] in a line: ATG_M_19_CIS: Attagene CIS-FACTORIAL HepG2 Assay for M19 Transcription Factor (Internal Marker) (AID 2282939). The settings on record: HepG2 Attagene CIS-FACTORIAL M19 internal marker reporter; actives raise or lower the signal. In short, it runs like this:
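Background-control endpoint from a multiplexed HepG2 reporter panel. Cells carrying cis-regulated reporter constructs are treated 24 h, then reporter transcripts are amplified, fluorescently labelled and sized by capillary electrophoresis. DMSO defines baseline.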

A short description of test [5]: ATG_GLI_CIS: Attagene CIS-FACTORIAL HepG2 Assay for human Zinc Finger Protein GLI1 (AID 2282945). As to conditions: HepG2, Attagene cis-factorial reporter mRNA, GLI element; actives raise or lower the signal. In short, it runs like this:
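HepG2 cells transiently transfected with cis-promoter multiplexed reporter units report endogenous transcription factor activity. After 24 h chemical exposure, reporter mRNA was quantified by RT-PCR, 6-FAM labelling, HpaI digestion and capillary electrophoresis, with bidirectional fitting against DMSO.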

In test [6] the target is Hypoxia-inducible factor 1-alpha (Homo sapiens) (UniProt Q16665). Briefly: ATG_HIF1a_CIS: Attagene CIS-FACTORIAL HepG2 Assay for human Hypoxia Inducible Factor 1 (HIF1A) (AID 2282951). The settings on record: HepG2 Attagene cis-factorial HIF1a reporter transcription; actives raise or lower the signal. In short, it runs like this:
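HepG2, transient cis-reporter library, 24 h dosing. RNA → RT (oligo dT) → PCR → 6-FAM primer extension → HpaI → CE. Bidirectional curve fit vs DMSO.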

The target in test [7] is Hepatocyte nuclear factor 6 (Homo sapiens) (UniProt Q9UBC0). Briefly: ATG_HNF6_CIS: Attagene CIS-FACTORIAL HepG2 Assay for human Hepatocyte Nuclear Factor 6 (HNF6) (AID 2282952). As to conditions: HepG2 Attagene cis-factorial HNF6 reporter transcription; actives raise or lower the signal. In short, it runs like this:
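Activity values derive from bidirectional fitting against DMSO of reporter mRNA levels, measured by capillary electrophoresis of labelled RT-PCR products from HepG2 cells exposed 24 h.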

The target of test [8] is Heat shock factor protein 1 (Homo sapiens) (UniProt Q00613). Nature of the test: ATG_HSE_CIS: Attagene CIS-FACTORIAL HepG2 Assay for human Heat Shock Transcription Factor 1 (HSE) (AID 2282953). As to conditions: HepG2 HSE cis-reporter, Attagene RNA transcription; actives raise or lower the signal. In short, it runs like this:
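Cells were transfected with cis-element-driven reporter constructs, dosed for 24 h, then total RNA was reverse-transcribed and reporter cDNA amplified, FAM-labelled and digested with HpaI. Fragments were resolved by capillary electrophoresis; gain or loss was fitted against DMSO.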

The nature of test [9]: ATG_VDRE_CIS: Attagene CIS-FACTORIAL HepG2 Assay for human Vitamin D Receptor Element (VDRE) (AID 2282968). As to conditions: HepG2 VDRE cis-reporter transcription, actives raise or lower the signal. The method in brief:
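Steps: transfect HepG2 with multiple reporter transcription units; dose chemicals 24 h; isolate RNA; RT-PCR; label with 6-FAM primer extension; HpaI digest; capillary electrophoresis. Curves fitted both directions against DMSO.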

Test [10] concerns the target X-box-binding protein 1 (Homo sapiens) (UniProt P17861). Nature of the test: ATG_Xbp1_CIS: Attagene CIS-FACTORIAL HepG2 Assay for human X-box Binding Protein 1 (XBP1) (AID 2282972). As to conditions: HepG2 XBP1 cis-element reporter, Attagene multiplex; actives raise or lower the signal. The method in brief:
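Changes in reporter transcript abundance, read by RT-PCR and capillary electrophoresis, reflect endogenous transcription factor activity. Transfected HepG2 cells received compound for 24 hours; DMSO defined baseline for bidirectional analysis.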

The target of test [11] is Nuclear respiratory factor 1 (Homo sapiens) (UniProt Q16656). Nature of the test: ATG_NRF1_CIS: Attagene CIS-FACTORIAL HepG2 Assay for human Nuclear Respiratory Factor 1 (NRF1) Orphan Gene (AID 2282987). As to conditions: HepG2 NRF1 cis-element reporter, Attagene multiplex; actives raise or lower the signal. The method in brief: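 Human hepatoma HepG2 cells carrying transfected promoter-regulated reporter units were incubated with test chemicals for 24 h. Reporter transcripts were measured by RT-PCR plus capillary electrophoresis, and endpoints derived by bidirectional fitting with DMSO as baseline.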

Test [12] deals with Myc proto-oncogene protein (Homo sapiens) (UniProt P01106). Nature of the test: ATG_Myc_CIS: Attagene CIS-FACTORIAL HepG2 Assay for human Myelocytomatosis (Myc) Proto-Oncogene Transcription Factor (AID 2282990). The settings on record: HepG2, Attagene cis-reporter transcription factor activity; actives raise or lower the signal. In short, it runs like this:
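Multiplexed cis-reporter transcription in HepG2 cells after 24 h chemical treatment. Reporter mRNA measured by RT-PCR and capillary electrophoresis fluorescence; activity fitted bidirectionally against DMSO control.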

A short description of test [13]: ATG_NRF2_ARE_CIS: Attagene CIS-FACTORIAL HepG2 Assay for human Nuclear Factor Erythroid 2 Related Factor 2 (NFR2) response to Antioxidant Response Elements (ARE) (AID 2282992). As to conditions: HepG2 Attagene ARE/NRF2 reporter, transcription factor activity; actives raise or lower the signal. In short, it runs like this:
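Using transiently transfected HepG2 cells exposed for 24 h, reporter mRNA levels were determined by RT-PCR with fluorescent primer extension and capillary electrophoresis, analysed for gain or loss of signal against DMSO.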

Test [14] can be described thus: ATG_Oct_MLP_CIS: Attagene CIS-FACTORIAL HepG2 Assay for human Octamer-Binding Transcription Factor (Oct) (AID 2282993). As to conditions: HepG2 Attagene cis-factorial Oct reporter, mRNA; actives raise or lower the signal. The method in brief:
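Multiplexed cis-reporter assay in human liver HepG2 cells, 24 h incubation. Reporter RNA amplified and labelled, then resolved by capillary electrophoresis; DMSO serves as negative control and baseline.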

The target in test [15] is Cellular tumor antigen p53 (Homo sapiens) (UniProt P04637). Briefly: ATG_p53_CIS: Attagene CIS-FACTORIAL HepG2 Assay for human p53 Transcription Factor (AID 2282994). As to conditions: HepG2 p53 cis-element reporter, Attagene mRNA; actives raise or lower the signal. The method in brief: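 In HepG2 cells, reporter transcription units under cis-regulatory promoters were transiently introduced. Following 24 h treatment, RNA was processed to labelled, digested cDNA fragments read by capillary electrophoresis; fitting was bidirectional versus DMSO.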

Test [16] can be described thus: ATG_E_Box_CIS: Attagene CIS-FACTORIAL HepG2 Assay for human Enhancer Box (E-box) (AID 2282936). The settings on record: HepG2 E-box cis-reporter transcription, actives raise or lower the signal. The method in brief:
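Endogenous transcription factor activity was sensed in human HepG2 liver cells through transfected cis-promoter reporter units. After 24 h of dosing, total RNA was reverse-transcribed and reporter cDNA resolved by capillary electrophoresis.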

The nature of test [17]: ATG_M_06_CIS: Attagene CIS-FACTORIAL HepG2 Assay for M06 Transcription Factor (Internal Marker) (AID 2282950). As to conditions: HepG2 Attagene CIS-FACTORIAL M06 internal marker reporter; actives raise or lower the signal. In short, it runs like this:
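Steps: transfect HepG2 with multiplexed cis-element reporter constructs; dose chemical 24 h; extract RNA with DNase treatment; reverse-transcribe, PCR-amplify, 6-FAM label, HpaI digest; separate fragments by capillary electrophoresis. Activity fitted both directions versus DMSO.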

The target in test [18] is Aryl hydrocarbon receptor (Homo sapiens) (UniProt P35869). Briefly: ATG_Ahr_CIS: Attagene CIS-FACTORIAL HepG2 Assay for human Aryl Hydrocarbon Receptor (Ahr) (AID 2282930). As to conditions: HepG2 AhR cis-factorial reporter transcription; actives raise or lower the signal. The method in brief:
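Values derive from bidirectional fitting against DMSO negative control. Underlying signal: cis-element reporter mRNA in transiently transfected HepG2, harvested 24 h post-dose and measured by RT-PCR plus capillary electrophoresis.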

Test [19] in a line: ATG_AP_1_CIS: Attagene CIS-FACTORIAL HepG2 Assay for human Activator Protein 1 (AP-1) (AID 2282931). As to conditions: HepG2 Attagene cis-factorial AP-1 reporter mRNA; actives raise or lower the signal. The method in brief: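 Fluorescence of labelled PCR fragments separated by capillary electrophoresis gives reporter mRNA levels. HepG2 with transfected cis-regulated reporter units, 24 h exposure; DMSO serves as baseline for bidirectional curve fits.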

The nature of test [20]: ATG_TA_CIS: Attagene CIS-FACTORIAL HepG2 Assay for human TA Basal Promoter (AID 2282964). The settings on record: HepG2 Attagene CIS-factorial TA basal promoter reporter; actives raise or lower the signal. In short, it runs like this: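 Steps: transfect HepG2 with MRTUs; dose 24 h; isolate RNA, DNase-treat, reverse-transcribe; PCR and FAM-label reporter cDNA; digest with HpaI 2h at 37 C; run capillary electrophoresis. Activity fitted both directions against DMSO.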

The source made the active and inactive calls. The calls were made as follows: active = hit-call score of the fitted dose curve at least 0.9, where 1 is the maximum; inactive = score below 0.9.

Chain of Hypoxia-inducible factor 1-alpha (Homo sapiens) (Q16665 whole entry, looked up): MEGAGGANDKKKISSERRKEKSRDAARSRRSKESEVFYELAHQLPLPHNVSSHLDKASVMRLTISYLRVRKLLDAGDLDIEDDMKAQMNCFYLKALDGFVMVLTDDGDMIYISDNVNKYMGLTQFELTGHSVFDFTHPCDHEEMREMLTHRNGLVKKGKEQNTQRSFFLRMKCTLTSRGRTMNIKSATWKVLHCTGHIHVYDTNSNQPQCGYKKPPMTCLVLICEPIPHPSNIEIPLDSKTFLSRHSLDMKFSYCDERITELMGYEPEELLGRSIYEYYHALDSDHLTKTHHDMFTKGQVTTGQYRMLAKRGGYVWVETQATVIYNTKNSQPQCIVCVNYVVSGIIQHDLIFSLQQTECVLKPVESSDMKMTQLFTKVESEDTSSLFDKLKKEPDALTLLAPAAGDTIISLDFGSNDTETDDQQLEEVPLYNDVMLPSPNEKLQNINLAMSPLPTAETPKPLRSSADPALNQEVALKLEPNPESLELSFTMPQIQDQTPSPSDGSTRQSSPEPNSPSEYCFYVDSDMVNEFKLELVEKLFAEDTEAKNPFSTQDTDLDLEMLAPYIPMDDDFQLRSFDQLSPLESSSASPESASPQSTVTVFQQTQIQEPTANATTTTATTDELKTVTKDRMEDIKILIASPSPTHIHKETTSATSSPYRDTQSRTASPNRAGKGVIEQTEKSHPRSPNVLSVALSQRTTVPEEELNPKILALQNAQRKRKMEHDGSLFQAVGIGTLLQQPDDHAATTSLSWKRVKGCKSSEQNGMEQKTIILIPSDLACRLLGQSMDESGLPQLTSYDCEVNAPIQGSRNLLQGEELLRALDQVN
Chain of Hepatocyte nuclear factor 6 (Homo sapiens) (Q9UBC0 whole entry, looked up): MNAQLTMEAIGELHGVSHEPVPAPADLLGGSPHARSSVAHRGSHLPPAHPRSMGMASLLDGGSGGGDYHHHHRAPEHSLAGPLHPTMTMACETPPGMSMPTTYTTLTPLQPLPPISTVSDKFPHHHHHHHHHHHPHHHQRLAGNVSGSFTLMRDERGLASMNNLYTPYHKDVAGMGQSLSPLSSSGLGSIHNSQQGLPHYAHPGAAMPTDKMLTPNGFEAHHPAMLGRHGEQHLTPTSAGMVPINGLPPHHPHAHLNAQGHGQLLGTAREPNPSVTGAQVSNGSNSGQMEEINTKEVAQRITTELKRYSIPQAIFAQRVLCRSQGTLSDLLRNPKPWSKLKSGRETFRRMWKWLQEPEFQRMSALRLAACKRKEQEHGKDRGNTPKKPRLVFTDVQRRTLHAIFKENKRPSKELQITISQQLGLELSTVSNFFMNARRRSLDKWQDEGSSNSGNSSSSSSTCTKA
Chain of Heat shock factor protein 1 (Homo sapiens) (Q00613 whole entry, looked up, the tested form may be a part): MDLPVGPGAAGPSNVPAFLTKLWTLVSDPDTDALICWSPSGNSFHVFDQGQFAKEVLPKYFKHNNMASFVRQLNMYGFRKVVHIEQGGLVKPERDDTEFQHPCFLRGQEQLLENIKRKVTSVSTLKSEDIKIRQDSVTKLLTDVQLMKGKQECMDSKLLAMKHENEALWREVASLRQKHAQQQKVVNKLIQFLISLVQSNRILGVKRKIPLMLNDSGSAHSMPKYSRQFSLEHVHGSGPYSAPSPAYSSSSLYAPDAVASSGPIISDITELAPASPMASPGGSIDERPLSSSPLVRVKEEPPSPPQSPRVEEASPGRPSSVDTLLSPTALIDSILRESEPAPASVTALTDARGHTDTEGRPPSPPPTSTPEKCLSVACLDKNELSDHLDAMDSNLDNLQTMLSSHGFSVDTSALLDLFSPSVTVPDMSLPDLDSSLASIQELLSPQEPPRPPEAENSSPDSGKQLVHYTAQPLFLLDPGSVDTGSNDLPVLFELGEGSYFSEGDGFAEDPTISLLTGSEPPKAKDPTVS
Chain of Myc proto-oncogene protein (Homo sapiens) (P01106 whole entry, looked up): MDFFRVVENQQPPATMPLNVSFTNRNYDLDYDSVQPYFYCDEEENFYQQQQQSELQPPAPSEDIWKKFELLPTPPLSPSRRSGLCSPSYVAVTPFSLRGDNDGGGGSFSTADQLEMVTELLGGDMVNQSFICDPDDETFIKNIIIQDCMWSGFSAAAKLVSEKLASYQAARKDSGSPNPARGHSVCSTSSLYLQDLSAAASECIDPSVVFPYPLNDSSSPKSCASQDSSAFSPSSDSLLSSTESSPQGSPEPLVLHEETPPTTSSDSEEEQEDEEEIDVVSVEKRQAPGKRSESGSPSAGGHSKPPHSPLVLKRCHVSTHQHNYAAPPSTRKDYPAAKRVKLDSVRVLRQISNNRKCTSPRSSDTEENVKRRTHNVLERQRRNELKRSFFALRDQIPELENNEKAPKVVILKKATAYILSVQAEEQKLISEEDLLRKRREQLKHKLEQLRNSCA
Chain of X-box-binding protein 1 (Homo sapiens) (P17861 whole entry, looked up): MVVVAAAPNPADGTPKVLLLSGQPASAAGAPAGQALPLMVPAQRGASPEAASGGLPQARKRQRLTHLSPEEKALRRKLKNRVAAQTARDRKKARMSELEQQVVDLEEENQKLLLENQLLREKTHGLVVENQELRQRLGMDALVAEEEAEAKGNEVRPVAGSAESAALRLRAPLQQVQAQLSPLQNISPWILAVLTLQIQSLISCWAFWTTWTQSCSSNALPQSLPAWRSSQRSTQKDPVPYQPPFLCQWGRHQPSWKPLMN
Chain of Nuclear respiratory factor 1 (Homo sapiens) (Q16656 whole entry, looked up): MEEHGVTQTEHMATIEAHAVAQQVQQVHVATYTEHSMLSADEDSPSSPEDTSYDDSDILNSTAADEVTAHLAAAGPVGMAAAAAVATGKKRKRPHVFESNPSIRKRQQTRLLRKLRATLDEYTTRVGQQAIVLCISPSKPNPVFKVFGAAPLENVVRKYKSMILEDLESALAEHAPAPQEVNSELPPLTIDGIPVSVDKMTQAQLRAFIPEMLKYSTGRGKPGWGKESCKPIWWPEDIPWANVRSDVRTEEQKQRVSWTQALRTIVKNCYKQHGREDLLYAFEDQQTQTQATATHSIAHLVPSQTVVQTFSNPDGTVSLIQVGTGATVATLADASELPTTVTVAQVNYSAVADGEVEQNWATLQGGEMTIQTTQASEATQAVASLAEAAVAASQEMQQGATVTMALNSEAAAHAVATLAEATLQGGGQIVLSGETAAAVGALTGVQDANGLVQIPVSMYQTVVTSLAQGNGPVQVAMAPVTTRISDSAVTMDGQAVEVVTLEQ
Chain of Cellular tumor antigen p53 (Homo sapiens) (P04637 whole entry, looked up, the tested form may be a part): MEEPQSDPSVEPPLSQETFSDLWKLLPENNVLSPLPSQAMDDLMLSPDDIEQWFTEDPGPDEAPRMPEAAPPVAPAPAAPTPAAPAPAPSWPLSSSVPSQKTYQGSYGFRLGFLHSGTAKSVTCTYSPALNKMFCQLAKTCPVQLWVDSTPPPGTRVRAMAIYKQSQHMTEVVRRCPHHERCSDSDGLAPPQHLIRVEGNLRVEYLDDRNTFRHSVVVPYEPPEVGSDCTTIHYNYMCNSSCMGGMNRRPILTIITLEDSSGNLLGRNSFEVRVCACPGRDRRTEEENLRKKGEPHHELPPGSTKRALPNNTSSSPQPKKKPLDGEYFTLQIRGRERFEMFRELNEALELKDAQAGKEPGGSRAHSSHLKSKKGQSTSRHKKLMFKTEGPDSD
Chain of CCAAT/enhancer-binding protein beta (Homo sapiens) (P17676 whole entry, looked up): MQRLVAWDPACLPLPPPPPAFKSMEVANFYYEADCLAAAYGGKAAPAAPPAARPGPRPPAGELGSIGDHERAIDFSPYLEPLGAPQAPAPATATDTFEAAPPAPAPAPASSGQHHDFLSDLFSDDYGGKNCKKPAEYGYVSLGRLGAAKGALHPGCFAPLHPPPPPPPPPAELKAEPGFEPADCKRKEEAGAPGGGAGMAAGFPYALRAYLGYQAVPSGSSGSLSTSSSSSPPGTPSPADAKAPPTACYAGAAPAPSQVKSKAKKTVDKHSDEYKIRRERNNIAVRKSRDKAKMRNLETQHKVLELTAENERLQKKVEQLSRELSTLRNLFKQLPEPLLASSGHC
Chain of Aryl hydrocarbon receptor (Homo sapiens) (P35869 whole entry, looked up): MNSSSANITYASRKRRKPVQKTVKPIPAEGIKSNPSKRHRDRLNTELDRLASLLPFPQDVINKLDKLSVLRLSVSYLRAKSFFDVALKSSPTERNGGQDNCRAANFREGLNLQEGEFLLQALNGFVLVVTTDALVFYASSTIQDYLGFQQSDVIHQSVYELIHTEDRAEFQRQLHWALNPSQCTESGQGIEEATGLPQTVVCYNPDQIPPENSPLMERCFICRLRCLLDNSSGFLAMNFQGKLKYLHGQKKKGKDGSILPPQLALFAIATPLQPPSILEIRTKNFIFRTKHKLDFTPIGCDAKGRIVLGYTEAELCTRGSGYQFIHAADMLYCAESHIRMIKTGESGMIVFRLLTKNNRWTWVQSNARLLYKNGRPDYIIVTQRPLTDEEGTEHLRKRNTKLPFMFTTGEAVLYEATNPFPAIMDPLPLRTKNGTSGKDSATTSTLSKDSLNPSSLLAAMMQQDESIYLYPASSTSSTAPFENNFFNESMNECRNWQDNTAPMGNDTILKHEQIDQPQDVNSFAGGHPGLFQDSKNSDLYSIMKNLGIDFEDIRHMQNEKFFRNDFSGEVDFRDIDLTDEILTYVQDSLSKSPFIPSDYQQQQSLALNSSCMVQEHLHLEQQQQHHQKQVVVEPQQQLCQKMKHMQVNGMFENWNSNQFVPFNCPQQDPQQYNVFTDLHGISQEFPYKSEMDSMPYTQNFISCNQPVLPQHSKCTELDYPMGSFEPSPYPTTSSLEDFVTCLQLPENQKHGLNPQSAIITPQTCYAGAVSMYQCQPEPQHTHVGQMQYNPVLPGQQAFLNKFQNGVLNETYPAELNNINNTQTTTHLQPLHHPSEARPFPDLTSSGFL

One may read the AC50 as the midpoint of the concentration-response curve, whichever way the signal moves. Turning to `C=CC(=O)OCCO`, the AC50 in test [1] is 116 µM (active); in [2], 123 µM (active); in test [3], 36.9 µM (active); in test [6], 100 µM (active); in test [9], 116 µM (active); in test [10], 131 µM (active). Further, the AC50 is 47.6 µM (active) in test [13] and 100 µM (active) in test [14]. The result in [4], in [5], in test [7], in [8], in test [11] and in [12] was inactive. Further, the result in [15] was inactive.
Consider `CC(C)(C)C(=O)CCl`, for which the compound was classed as inactive in [1], in test [2], in [3], in test [5], in test [17] and in test [7]. Besides, the outcome in [9], in [10], in test [12], in test [14] and in test [15] was inactive. For the same compound, the AC50 is 45.2 µM (active) in test [16], 62.4 µM (active) in test [6], 157 µM (active) in test [8] and 21.6 µM (active) in test [13].
With `CCN(CC)C(=S)S`, the result in test [1], in test [18], in [5], in test [6], in test [7] and in [8] was inactive. For the same compound, the compound was called inactive in test [20], in test [9], in [10], in test [11], in test [12] and in [14]. The AC50 in test [19] is 65.5 µM (active); in test [13] it was 27.8 µM (active).
Consider `NNc1ccccc1`, for which the result in test [1], in test [19], in test [3], in test [16], in test [5] and in [17] was inactive. The call in [6], in test [7], in test [8], in [20], in test [10] and in [12] was inactive. Besides, the call in test [14] was inactive. In addition, the concentration at half-maximal activity (AC50) in test [13] is 47.1 µM (active).

The values above are taken from PubChem BioAssay (EPA / NIEHS).
